Source: PubChem BioAssay
BoNT-F LC inh – inhibitors of Botulinum neurotoxin F light chain protease | Multiplex microsphere protease cleavage assay, flow cytometry | inhibition, % at 10 µM | actives 0.22% (n = 360,000); in the data active = inhibition above about 35%, passing the limit was not always enough; inconclusive = no clear call, values can overlap the other calls
Autofluor counter – compound fluorescence in toxin protease inhibitor counterscreen. compound autofluorescence counterscreen, microsphere flow cytometry; hits give high values. fluorescence intensity (concentration not given with the values). actives 3.1% (n = 360,000). AID 624483; in the data active = fluorescence intensity above about 16000; inconclusive = no clear call, values can overlap the other calls
Anthrax LF inh2 – inhibitors of Bacillus anthracis lethal factor protease | actives 0.12% (n = 360,000) | multiplex microsphere protease cleavage assay, LF | inhibition, % at 10 µM; in the data active = inhibition above about 30%; inconclusive = no clear call, values can overlap the other calls
Target sequence (P15917 whole entry, looked up): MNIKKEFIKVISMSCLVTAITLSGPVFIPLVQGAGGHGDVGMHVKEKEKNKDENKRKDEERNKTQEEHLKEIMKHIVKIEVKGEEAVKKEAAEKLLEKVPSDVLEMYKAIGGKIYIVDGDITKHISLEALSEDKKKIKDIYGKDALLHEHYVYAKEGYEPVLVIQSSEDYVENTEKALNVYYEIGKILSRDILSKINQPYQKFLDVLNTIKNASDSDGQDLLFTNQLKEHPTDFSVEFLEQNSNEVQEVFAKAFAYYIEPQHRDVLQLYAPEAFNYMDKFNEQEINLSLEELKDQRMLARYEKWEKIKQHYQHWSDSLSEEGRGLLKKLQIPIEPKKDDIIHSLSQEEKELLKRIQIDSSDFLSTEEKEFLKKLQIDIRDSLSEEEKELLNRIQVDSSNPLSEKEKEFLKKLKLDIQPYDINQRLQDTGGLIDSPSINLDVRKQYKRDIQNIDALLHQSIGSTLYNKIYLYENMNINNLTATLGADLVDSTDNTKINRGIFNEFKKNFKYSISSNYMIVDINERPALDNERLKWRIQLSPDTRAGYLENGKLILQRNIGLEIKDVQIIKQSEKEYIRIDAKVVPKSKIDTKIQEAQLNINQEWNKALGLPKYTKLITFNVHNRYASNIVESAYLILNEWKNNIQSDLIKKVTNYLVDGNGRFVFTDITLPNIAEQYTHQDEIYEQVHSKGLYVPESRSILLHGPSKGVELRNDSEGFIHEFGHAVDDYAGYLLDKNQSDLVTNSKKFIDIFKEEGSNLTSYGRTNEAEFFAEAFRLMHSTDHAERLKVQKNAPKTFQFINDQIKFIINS
BoNT A protease – blocks Botulinum neurotoxin A light chain protease | actives 0.17% (n = 360,000) | multiplex microsphere protease substrate cleavage, flow cytometry | inhibition, % at 10 µM | AID 588499; in the data active = inhibition above about 30%; inconclusive = no clear call, values can overlap the other calls
BoNT-A LC CP1 – blocks botulinum neurotoxin A light chain protease | shares compounds with BoNT-F LC inh | multiplex microsphere protease assay, flow cytometry | inhibition, % at 10 µM | actives 3% (n = 720) | AID 602139; in the data active = inhibition above about 32%
BoNTF LC inh 1 – BoNT/F light chain protease inhibition | shares compounds with BoNT-F LC inh | multiplex microsphere protease cleavage assay, flow cytometry | inhibition, % at 10 µM | 720 tested, under 10 active | AID 602140
LF protease CP1 – inhibitors of Bacillus anthracis lethal factor protease. 720 tested, under 10 active. multiplex microsphere protease cleavage assay, LF. inhibition, % at 10 µM. shares compounds with BoNT-F LC inh
Large screens that a line does not name were inactive (follow-up assays come after a bar, where shown). Compounds with a hit are over-represented: about 3.5% of the library has one in this group of screens. Unless noted, no rule for the calls is given here.

O=C1c2ccccc2C(=O)N1C1CCCCC1	BoNT-F LC inh inconclusive, Anthrax LF inh2 50 | BoNT-A LC CP1 inactive | BoNTF LC inh 1 inactive | LF protease CP1 inactive
CC(N)C(=O)NC(C(=O)NC(C)C(=O)Nc1cccc2ccccc12)C(C)C (stereo unspecified)	none
COc1cc(C(=O)N(C)CCOc2ccc(C)cc2)ccc1OC1CCN(C(C)=O)CC1	BoNT-F LC inh inconclusive, Anthrax LF inh2 30 | BoNT-A LC CP1 inactive | BoNTF LC inh 1 inactive | LF protease CP1 inactive
CCCS(=O)(=O)NC(=O)C1(C)CCCN(C(=O)c2cncc(Br)c2)C1 (stereo unspecified)	none
COc1cccc(CNC(=O)C(CCSC)NS(=O)(=O)c2ccc3c(c2)oc(=O)n3C)c1 (stereo unspecified)	BoNT-F LC inh 37 | BoNT-A LC CP1 inactive | BoNTF LC inh 1 inactive | LF protease CP1 inactive
CCC(NS(=O)(=O)c1c(C)[nH]c(=O)[nH]c1=O)C12CC3CC(CC(C3)C1)C2 (stereo unspecified)	none
CCn1c2ccccc2c2cc(NC(=O)c3ccc(Br)o3)ccc21	Anthrax LF inh2 43, BoNT A protease 77 | BoNT-A LC CP1 inactive | BoNTF LC inh 1 inactive | LF protease CP1 inactive
O=C(Nc1ccc(F)cc1)C1CCN(C(=O)NCc2ccccc2)CC1	Anthrax LF inh2 33 | BoNT-A LC CP1 inactive | BoNTF LC inh 1 inactive | LF protease CP1 inactive
CC(C)OC(=O)C(C)Nc1ccc(F)c(Cl)c1 (stereo unspecified)	BoNT-F LC inh 40 | BoNT-A LC CP1 inactive | BoNTF LC inh 1 inactive | LF protease CP1 inactive
O=C1NC[C@H](Cc2ccc(O)cc2)N(C[C@@H]2CCCN2C[C@H](Cc2ccc(O)cc2)N2C[C@H](Cc3ccccc3)N(CCc3ccccc3)C(=O)C2=O)C1=O	none
Cc1nn(C)c(C)c1NC(=O)c1cc2nc(-c3ccco3)cc(C(F)(F)F)n2n1	none | BoNT-A LC CP1 inactive | BoNTF LC inh 1 inactive | LF protease CP1 inactive
CCOc1ccc(/C=C/C2=Cc3c(sc(NC(=O)CSc4n[nH]c(N)n4)c3C#N)C(C)(C)C2)cc1	BoNT-F LC inh 37, Anthrax LF inh2 58, BoNT A protease 85 | BoNT-A LC CP1 inactive | BoNTF LC inh 1 inactive | LF protease CP1 inactive
CCOC(=O)C1=CCN(S(=O)(=O)c2ccc(C)cc2)C1c1ccc(Cl)cc1 (stereo unspecified)	none
CCn1c(=O)c(CCC(=O)N2CCN(c3ccccn3)CC2)c(C)c2c(C)nn(-c3ccccc3)c21	none
O=C(N/C(=C/c1ccc([N+](=O)[O-])cc1)C(=O)N1CCOCC1)c1ccco1	none
NC(=O)CSc1nnc(-c2cnccn2)n1-c1ccccc1	none
CCS(=O)(=O)N1CCC(C(=O)Oc2ccccc2)CC1	BoNT-F LC inh 39 | BoNT-A LC CP1 inactive | BoNTF LC inh 1 inactive | LF protease CP1 inactive
COc1ccc(CCNC(=O)c2ccc3c(c2)OCO3)cc1	BoNT A protease 64 | BoNT-A LC CP1 inactive | BoNTF LC inh 1 inactive | LF protease CP1 inactive
Cc1ccsc1/C=C/C1=Cc2c(sc(NC(=O)CSc3n[nH]c(N)n3)c2C#N)C(C)(C)C1	Autofluor counter 18756, Anthrax LF inh2 33, BoNT A protease 44 | BoNT-A LC CP1 inactive | BoNTF LC inh 1 inactive | LF protease CP1 inactive
CCOC(=O)C1CCN(CCC(=O)Nc2cc(C)ccc2C)CC1	BoNT-F LC inh inconclusive, Anthrax LF inh2 42 | BoNT-A LC CP1 inactive | BoNTF LC inh 1 inactive | LF protease CP1 inactive
Cc1c(C(=O)O)sc2nc(-c3cccs3)cc(C(F)(F)F)c12	none | BoNT-A LC CP1 inactive | BoNTF LC inh 1 inactive | LF protease CP1 inactive
O=C(O)c1ccccc1C=NN1CCCCCC1	none
COC(=O)[C@]1(CC(C)C)N[C@H](c2ccc(-c3cccc(Cl)c3)cc2)[C@@H]2C(=O)N(C)C(=O)[C@@H]21	none
O=C(Nc1ccc(O)cc1C(=O)O)c1ccc2c(c1)C(=O)N(Cc1ccco1)C2=O	BoNT-F LC inh 35 | BoNT-A LC CP1 inactive | BoNTF LC inh 1 inactive | LF protease CP1 inactive
COc1ccc(/C=C/c2cc(C(F)(F)F)on2)cc1	BoNT-F LC inh 40 | BoNT-A LC CP1 inactive | BoNTF LC inh 1 inactive | LF protease CP1 inactive
O=C(NC1CCCCC1)C1CCN(c2ncccn2)CC1	none
Cc1c(C(=O)Nc2nccs2)sc2nc(-c3cccs3)cc(C(F)(F)F)c12	Anthrax LF inh2 37, BoNT A protease 39 | BoNT-A LC CP1 inactive | BoNTF LC inh 1 inactive | LF protease CP1 inactive
CCCN(C)C1CN(Cc2cn(CCCC(=O)OC)nn2)S(=O)(=O)C1 (stereo unspecified)	none
CCOC(=O)c1cc(C(=O)c2cccs2)n2ccc(C(C)=O)cc12	BoNT A protease 35 | BoNT-A LC CP1 inactive | BoNTF LC inh 1 inactive | LF protease CP1 inactive
COc1ccc2c(n1)Sc1nc3ccccc3nc1N2	BoNT A protease 30 | BoNT-A LC CP1 inactive | BoNTF LC inh 1 inactive | LF protease CP1 inactive
CCOC(=O)[C@]12CCCC=C1N(Cc1ccco1)C(=O)[C@H](CC(=O)N1CCOCC1)C2	none
O=C(c1cccs1)c1ccc(-c2cccs2)s1	Anthrax LF inh2 35, BoNT A protease 33 | BoNT-A LC CP1 inactive | BoNTF LC inh 1 inactive | LF protease CP1 inactive
COCCNC(=O)c1ccc(-n2c(SCc3cc(F)ccc3F)nc3ccccc3c2=O)cc1	none
CCN1CCc2c(sc(NC(=O)c3ccc4ccccc4c3)c2C(N)=O)C1	none
CCOC(=O)c1sc2nc[nH]c(=O)c2c1C	none
O=C(/C=C/[C@H]1O[C@@H](n2cnc3c(NC(=O)c4ccccc4)ncnc32)[C@H](O)[C@@H]1O)NCc1ccc2c(c1)OCO2	none
COC(=O)c1ccccc1NC(=O)COC(=O)c1ccco1	none
Cc1c(Cl)cccc1Nc1ccccc1C(=O)O	none
CC1C(C#N)=C(N)OC2=C1C(=O)CC(C)(C)C2 (stereo unspecified)	none
Cc1ccc(NC(=O)Cc2ccc(Cl)cc2)nc1	BoNT-F LC inh inconclusive, Autofluor counter inconclusive, Anthrax LF inh2 47 | BoNT-A LC CP1 inactive | BoNTF LC inh 1 inactive | LF protease CP1 inactive
COC(=O)c1c(NC(=O)c2ccccc2[N+](=O)[O-])sc2c1CC(C)(C)NC2(C)C	BoNT-F LC inh 70, Anthrax LF inh2 34 | BoNT-A LC CP1 inactive | BoNTF LC inh 1 inactive | LF protease CP1 inactive
COc1cccc(-c2nc3n(n2)CCc2ccccc2-3)c1	none
O=C(NCc1ccco1)c1ccc(S(=O)(=O)c2cccc(S(=O)(=O)N3CCOCC3)c2)cc1	BoNT-F LC inh 38 | BoNT-A LC CP1 inactive | BoNTF LC inh 1 inactive | LF protease CP1 inactive
COc1cccc(-c2oc3c(c2C(=O)OCCN(C)C)C(O)CCC3)c1 (stereo unspecified)	none
CCc1nc2ccc(C(=O)Nc3ccc(C(N)=O)cc3)cn2c1N(CCC(C)C)CCN(C)C	none
O=C(NC1CCCC1)C(c1cccnc1)N(Cc1ccccc1)C(=O)c1csnn1 (stereo unspecified)	BoNT-F LC inh 43 | BoNT-A LC CP1 inactive | BoNTF LC inh 1 inactive | LF protease CP1 inactive
Cc1c(NC(=O)C(C)OC(=O)CCc2ccccc2)c(=O)n(-c2ccccc2)n1C (stereo unspecified)	none
Cc1cccc2c1NC(C)CC2C (stereo unspecified)	Anthrax LF inh2 40, BoNT A protease 34 | BoNT-A LC CP1 inactive | BoNTF LC inh 1 inactive | LF protease CP1 inactive
O=C(Nc1ccc2nc3ccccc3nc2c1)c1ccccc1	BoNT A protease 63 | BoNT-A LC CP1 39 | BoNTF LC inh 1 inactive | LF protease CP1 inactive
Cc1cc(=O)oc2c(CN3CCCC3)c(O)c(Cl)cc12	Anthrax LF inh2 30 | BoNT-A LC CP1 inactive | BoNTF LC inh 1 inactive | LF protease CP1 inactive
O=C(Nc1cccnc1)c1cnn2cccnc12	none
NC1=NC(=O)C(=Cc2ccccc2)S1	none
COc1ccc(C2CC=C(C(C)=O)CN2S(=O)(=O)c2ccc(C)cc2)cc1 (stereo unspecified)	none
